{
  "source": "PubChem BioAssay (EPA / NIEHS)",
  "note": "Inconclusive results are not listed. The source made the active and inactive calls. The calls were made as follows: active = hit-call score of the fitted dose curve at least 0.9, where 1 is the maximum; inconclusive = response in the unintended direction; inactive = score below 0.9.",
  "data": [
    {"target": "human Retinoid X Receptor beta (RXRb), RXRB (gene 6257) (UniProt P28702)", "sequence (P28702 whole entry, looked up)": "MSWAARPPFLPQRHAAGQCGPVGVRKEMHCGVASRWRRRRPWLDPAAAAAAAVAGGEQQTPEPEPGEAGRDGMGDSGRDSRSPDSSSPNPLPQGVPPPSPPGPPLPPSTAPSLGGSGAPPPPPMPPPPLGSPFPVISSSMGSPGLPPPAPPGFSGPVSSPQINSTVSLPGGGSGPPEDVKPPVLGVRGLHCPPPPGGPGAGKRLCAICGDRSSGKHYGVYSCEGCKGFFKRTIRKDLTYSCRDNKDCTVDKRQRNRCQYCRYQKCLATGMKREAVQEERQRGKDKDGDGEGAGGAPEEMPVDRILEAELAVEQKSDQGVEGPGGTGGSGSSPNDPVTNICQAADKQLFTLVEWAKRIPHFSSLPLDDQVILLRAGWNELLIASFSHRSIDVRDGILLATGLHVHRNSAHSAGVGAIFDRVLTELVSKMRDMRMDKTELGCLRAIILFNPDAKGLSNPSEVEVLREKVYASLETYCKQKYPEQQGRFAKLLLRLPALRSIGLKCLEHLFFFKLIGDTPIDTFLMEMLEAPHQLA", "experiment": "ATG_RXRb_TRANS: Attagene TRANS-FACTORIAL HepG2 Assay for human Retinoid X Receptor beta (RXRb) (AID 2283013)", "method": "ATG_TRANS is a cell-based, multiplexed-readout assay that uses HepG2, a human liver cell line, with measurements taken at 24 hours after chemical dosing in a 24-well plate.ATG_RXRb_TRANS is one of 30 assay component(s) measured or calculated from the ATG_TRANS assay. It is designed to make measurements of mRNA induction, a form of inducible reporter, as detected with fluorescence intensity signals by Reverse transcription polymerase chain reaction (RT-PCR) and Capillary electrophoresis technology.Data from the assay component ATG_RXRb_TRANS was analyzed into 1 assay endpoint. This assay endpoint, ATG_RXRb_TRANS, was analyzed in the positive analysis fitting direction relative to DMSO as the negative control and baseline of activity. Using a type of inducible reporter, measures of mRNA for gain-of-signal activity can be used to understand the reporter gene at the transcription factor-level as they relate to the gene RXRB. Furthermore, this assay endpoint can be referred to as a primary readout, because this assay has produced multiple assay endpoints where this one serves a reporter gene function. To generalize the intended target to other relatable targets, this assay endpoint is annotated to the nuclear receptor intended target family, where the subfamily is non-steroidal.\nHuman liver HepG2 cells are transiently transfected with multiple reporter transcription units (MRTUs) in 6-well plates using FuGene 6 reagent (Roche; 3 ml FuGene/1 mg DNA). The MRTU constructs are regulated by a cis-regulating element (promoter). […] A major difference between the CIS and TRANS system is that in CIS activities of endogenous TFs are measured, whereas the TRANS assay evaluates changes in activities of exogenous, chimeric NR-Gal4 proteins. […] At the end of 24 hour incubation, total RNA was isolated using TriZol reagent (Invitrogen). The isolated RNA is then reverse-transcribed using oligo(dT) primer and Mo-MLV reverse transcriptase (Invitrogen) with DNAse I (Ambion) treatment for 30 min. The one-tenth of the produced cDNA was amplified by PCR using Taq DNA polymerase (Invitrogen) and two reporter sequence-specific primers. The PCR products were fluorescently labeled by primer extension with 6-arboxyfluorescein (6-FAM) 5'-labeled reporter sequence-specific primer (2 min at 95 C, 20 s at 68 C and 10 min at 72 C) and these products were digested with 5U of HpaI (New England Biolabs) for 2h at 37 C. The fragments were purified using Qiaquick PCR columns (Qiagen), analyzed on an ABI 3130xL genetic analyzer (Applied Biosystems) with peak positions identified by using a set of X-rhodamine (ROX)-labeled MapMarker1000 molecular weight standards (BioVentures). The raw capillary electrophoresis data was processed using Attagraph software (Attagene).", "values": [
      {"smiles": "NC(=O)C(F)(F)C(F)(F)C(F)(F)C(F)F", "outcome": "inactive"},
      {"smiles": "CCN(CC)c1ccc(C=O)cc1", "outcome": "inactive"},
      {"smiles": "Cc1cccc(C)n1", "outcome": "inactive"},
      {"smiles": "CC(C)CC=C(C=O)c1ccccc1", "outcome": "inactive"},
      {"smiles": "O=C1c2ccccc2C(=O)c2c(Cl)cccc21", "AC50": "28.4 µM (active)"},
      {"smiles": "NC(=O)C(F)(F)C(F)(F)C(F)(F)C(F)(F)C(F)(F)C(F)(F)C(F)(F)F", "outcome": "inactive"},
      {"smiles": "O=C(O)C(F)(F)C(F)(F)C(F)(F)OC(F)(C(F)(F)F)C(F)(F)F", "outcome": "inactive"},
      {"smiles": "CO[Si](C)(CCC(F)(F)C(F)(F)C(F)(F)C(F)(F)C(F)(F)C(F)(F)F)OC", "outcome": "inactive"},
      {"smiles": "CCCCCCCC/C=C\\CCCCCCCC(=O)N(C)CC(=O)O", "outcome": "inactive"},
      {"smiles": "Cc1ccc(S(=O)(=O)C(I)I)cc1", "outcome": "inactive"},
      {"smiles": "Cc1cc(=O)[nH]c(C(C)C)n1", "outcome": "inactive"},
      {"smiles": "CC1=CCC(=O)O1", "outcome": "inactive"},
      {"smiles": "O=C(O)CCC(F)(F)C(F)(F)C(F)(F)C(F)(F)C(F)(F)C(F)(F)C(F)(F)F", "AC50": "41.3 µM (active)"},
      {"smiles": "CO[Si](CCCOCC1CO1)(OC)OC", "note": "(stereo not given)", "outcome": "inactive"},
      {"smiles": "O=C(Cl)C(F)(F)C(F)(F)C(F)(F)C(F)(F)C(F)(F)C(F)(F)C(F)(F)F", "AC50": "34.6 µM (active)"},
      {"smiles": "CC(C)(C)c1cc(Cc2cc(C(C)(C)C)c(O)c(C(C)(C)C)c2)cc(C(C)(C)C)c1O", "AC50": "15.7 µM (active)"},
      {"smiles": "NCC(F)(F)C(F)(F)C(F)(F)C(F)(F)C(F)(F)C(F)(F)F", "outcome": "inactive"},
      {"smiles": "CC(C)CCCC(C)CCO", "note": "(stereo not given)", "outcome": "inactive"},
      {"smiles": "CC(C)(C)C(=O)C1C(=O)c2ccccc2C1=O", "outcome": "inactive"},
      {"smiles": "CCCCCCCCCCCCCC[P+](CCCC)(CCCC)CCCC", "outcome": "inactive"},
      {"smiles": "C=C(C)CCCC", "outcome": "inactive"},
      {"smiles": "CC(C)Nc1ccc(NC(C)C)c2c1C(=O)c1ccccc1C2=O", "outcome": "inactive"},
      {"smiles": "CCN=c1cc2oc3cc(NCC)c(C)cc3c(-c3ccccc3C(=O)OCC)c-2cc1C", "outcome": "inactive"},
      {"smiles": "N#Cc1ccccc1O", "outcome": "inactive"},
      {"smiles": "OCCCCl", "outcome": "inactive"},
      {"smiles": "CCC/C=C/CO", "outcome": "inactive"},
      {"smiles": "OCCCC(F)(F)C(F)(F)C(F)(F)C(F)(F)C(F)(F)C(F)(F)C(F)(F)C(F)(F)F", "AC50": "2.86 µM (active)"},
      {"smiles": "CC(C)(C)c1cc(CCC(=O)OCC(COC(=O)CCc2cc(C(C)(C)C)c(O)c(C(C)(C)C)c2)(COC(=O)CCc2cc(C(C)(C)C)c(O)c(C(C)(C)C)c2)COC(=O)CCc2cc(C(C)(C)C)c(O)c(C(C)(C)C)c2)cc(C(C)(C)C)c1O", "AC50": "22.3 µM (active)"},
      {"smiles": "C=C(C)C(=O)OCC(F)(F)C(F)(F)C(F)(F)C(F)F", "outcome": "inactive"},
      {"smiles": "CCOC(C=C(C)CCC=C(C)C)OCC", "outcome": "inactive"},
      {"smiles": "C=CC(=O)OCC(F)(F)C(F)(F)C(F)(F)C(F)(F)C(F)(F)C(F)(F)C(F)(F)C(F)F", "outcome": "inactive"},
      {"smiles": "CCCCOC(=O)C(C)O", "note": "(stereo not given)", "outcome": "inactive"},
      {"smiles": "CCCCCCCCCCCC(=O)Cl", "AC50": "38.5 µM (active)"},
      {"smiles": "CC(=O)c1ccccc1N", "outcome": "inactive"},
      {"smiles": "CCOC(=O)CCC(C)=O", "outcome": "inactive"},
      {"smiles": "CCCCCCCCCc1ccc(OCCO)cc1", "outcome": "inactive"},
      {"smiles": "Cc1ccc(O)c(-n2nc3ccccc3n2)c1", "AC50": "20.4 µM (active)"},
      {"smiles": "O=C1C=CC(=O)N1c1ccc(Cc2ccc(N3C(=O)C=CC3=O)cc2)cc1", "outcome": "inactive"},
      {"smiles": "CCN(CC)c1ccc(N=Nc2ccccc2)cc1", "outcome": "inactive"},
      {"smiles": "O=S(=O)(Cl)C(F)(F)C(F)(F)C(F)(F)C(F)(F)C(F)(F)C(F)(F)C(F)(F)C(F)(F)F", "outcome": "inactive"}
    ]}
  ]
}
